Hits are enriched below; roughly 4.5% of the tested compounds scored in any of these assays.
GRK2 inh: inhibitors of human GRK2 displacing RNA aptamer; P25098; bead flow cytometry, FAM-aptamer displacement from GRK2; inhibition of aptamer binding, % at 10 µM; 0.59% of 330,000 active; AID 488847;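 active means inhibition of aptamer binding above 40%, roughly 3 SD of noise, on plates passing a quality check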;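 further: median bead fluorescence of bound FAM aptamer so fluorescent compounds give negative values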
Rce1 inhib: blocks yeast Ras-converting enzyme; AID 2563; calls only; 0.27% of 290,000 active; yeast membranes, quenched prenylated peptide cleavage fluorescence;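 active means fall in fluorescence gain of 50% or more versus controls, with final raw signal at or below 3038400; inconclusive means same 50% fall but final raw signal above 3038400; inactive means fall in fluorescence gain under 50%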;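 further: plate controls were neutral control wells for no effect and wells lacking membranes for full effect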
Rtt109 Vps75: blocks Candida albicans Rtt109/Vps75 acetyltransferase activity; inhibition, % at 34.9 µM; purified Rtt109/Vps75, ThioGlo CoA-SH fluorescence, 4 h; 0.16% of 330,000 active;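 active means inhibition of at least 50% in every replicate; inconclusive means best replicate reaches 50% inhibition but some replicates fall short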
Target sequence (Q5AAJ8 whole entry, looked up): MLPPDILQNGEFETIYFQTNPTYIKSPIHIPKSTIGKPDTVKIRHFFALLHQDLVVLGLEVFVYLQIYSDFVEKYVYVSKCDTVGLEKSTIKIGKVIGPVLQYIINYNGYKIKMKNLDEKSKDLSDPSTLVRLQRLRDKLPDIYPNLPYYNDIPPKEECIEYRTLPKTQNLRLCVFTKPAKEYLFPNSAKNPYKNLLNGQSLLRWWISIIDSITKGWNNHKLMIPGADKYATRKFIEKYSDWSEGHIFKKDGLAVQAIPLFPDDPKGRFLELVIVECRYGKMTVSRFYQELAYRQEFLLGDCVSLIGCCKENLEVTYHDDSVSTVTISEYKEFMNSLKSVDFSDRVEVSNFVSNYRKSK
Efflux pump inh: inhibitors of Candida antifungal efflux pumps expressed in yeast; inhibition, % at 10 µM; 0.44% of 330,000 active; S. cerevisiae Candida pump triplex, Nile Red efflux;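 active means plate passing quality check with inhibition over a set limit, or well fluorescence over plate mean plus 4 SD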;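 further: Nile Red retained in pooled yeast measured as flow cytometry median fluorescence; 0% = buffer negative control and 100% = Enniatin B positive control; higher means more Nile Red kept so more efflux inhibition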
ALR inh: human ALR oxidase inhibition via reduced H2O2; P55789; purified ALR, DTT oxidation, H2O2 HRP-luminol luminescence; inhibition, % (no concentration beside the values); 3.8% of 290,000 active; AID 485317;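 active means mean replicate inhibition above about 79%, with every replicate also reaching it, limit read from the data; inconclusive means only one of the two criteria met; inactive means mean below limit and not every replicate reaching it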
Target sequence (P55789 whole entry, looked up): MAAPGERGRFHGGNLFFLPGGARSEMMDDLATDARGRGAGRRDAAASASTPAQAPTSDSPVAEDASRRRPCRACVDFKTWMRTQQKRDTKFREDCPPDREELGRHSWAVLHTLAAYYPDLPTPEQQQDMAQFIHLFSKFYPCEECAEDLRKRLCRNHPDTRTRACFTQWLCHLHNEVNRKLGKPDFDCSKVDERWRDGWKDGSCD
HDAC3 inhib: human HDAC3 inhibition; recombinant HDAC3, fluorogenic peptide/trypsin coupled, fluorescence; inhibition, % at 8.3 µM; 0.15% of 320,000 active; AID 2718; in the data active means inhibition above about 26%, passing the limit was not always enough; inconclusive means no clear call, values can overlap the other calls
An asterisk follows results filed as active; i = inactive; ? = inconclusive; . = no result given.

SMILES	GRK2 inh	Rce1 inhib	Rtt109 Vps75	Efflux pump inh	ALR inh	HDAC3 inhib
Cc1ccc(S(=O)(=O)N2CCOCC2)cc1NC(=O)COC(=O)c1ccc2c(c1)OCCO2	0.0	i	7.5	-0.2	-15.1	-1.5
CCOC(=S)SCC(=O)Nc1nc(-c2ccccc2)cs1	0.0	i	-1.0	-0.2	99.1*	5.5
Cc1onc(-c2ccccc2)c1NC(=O)N(CCC#N)Cc1cccs1	0.0	i	-0.2	0.1	3.0	-3.7
O=C(N/N=C/c1ccc(OC(F)F)cc1OC(F)F)NC1CCCCC1	2.0	i	-5.5	-0.1	7.5	29.2*
Cc1ccc2c(c1)C1C=CCC1C(C(=O)O)N2 (stereo not drawn)	68.0*	i	.	-0.2	-0.5	-2.9
COc1ccc(OCC(O)CN2CCN(c3ccc(OC)cc3)CC2)cc1 (stereo not drawn)	0.0	i	-34.8	-0.1	98.8*	-3.8
CCN(C(=O)c1cccc(S(=O)(=O)N2CCCCC2)c1)C1CCS(=O)(=O)C1 (stereo not drawn)	.	i	5.3	.	.	.
CCC1C(=O)N=C(SCC(=O)Nc2ccc(C)cc2)N(c2ccccc2)C1=O (stereo not drawn)	0.0	i	10.3	0.3	.	4.1
Nc1cc2c(cc1N)-c1ccccc1C2	.	.	-14.4	.	.	.
O=C(Nc1ccc(Cl)cc1)NC1CCCCC1	0.0	i	-0.9	-0.1	-9.1	-9.9
C[C@H](CO)N1C[C@H](C)[C@@H](CN(C)C(=O)NC2CCCCC2)Oc2ccc(NC(=O)Nc3ccccc3)cc2C1=O	3.0	.	4.6	0.1	-1.7	-4.0
COc1ccc(-n2c(C)cc(C(=O)CSc3ccc(NC(C)=O)cc3)c2C)cc1	2.0	i	5.2	0.5	96.8*	11.1
CC(=O)c1ccc(NC(=O)CSc2nnc(-c3ccco3)c(-c3ccco3)n2)cc1	3.0	i	-4.2	0.1	99.4*	4.3
CCOC(=O)C1C(=O)C(=O)N(C2CCCCC2)C1C(=O)OCC (stereo not drawn)	.	.	-2.0	.	.	.
Oc1ccc(C[C@H]2CNC(=S)N2CC2CCCN2C[C@H](Cc2ccc(O)cc2)N2C[C@H](Cc3ccc(O)cc3)N(CC3CCCCCC3)C2=S)cc1 (stereo partly drawn)	.	.	2.7	.	.	.
Cc1ccc(C(C2=C(O)CC(C)(C)CC2=O)C2C(=O)CC(C)(C)CC2=O)s1 (stereo not drawn)	0.0	i	-5.7	0.2	98.3*	7.5
Cc1ccc(C)c(NC(=O)CSc2c(C)n[nH]c2C)c1	0.0	.	12.2	-0.1	95.9*	-0.4
CS(=O)(=O)Nc1nnc(Cc2ccccc2)s1	0.0	i	6.7	0.2	-3.3	4.4
CCCCn1c(N)c(N(CCOC)C(=O)c2ccc(S(=O)(=O)N3CCC(C)CC3)cc2)c(=O)[nH]c1=O	0.0	i	-16.1	-0.1	-17.5	1.8
O=c1c2c3c(sc2nc2n1CCCCC2)C(O)CCC3 (stereo not drawn)	1.0	i	1.5	0.0	-6.0	3.3
Cc1ccc(S(=O)(=O)Nc2cc(C)c(O)cc2C)cc1	0.0	i	-14.4	0.0	98.2*	1.8
O=S(=O)(c1ccc(Cl)c(NC(=S)Nc2ccccc2N2CCOCC2)c1)N1CCOCC1	0.0	i	-2.0	0.0	98.1*	-4.9
COc1cc(-c2n[nH]c(=S)n2/N=C/c2cccn2C)cc(OC)c1OC	2.0	i	3.3	0.0	96.5*	?
COc1cccc(N2CCN(C(=O)CN(C)S(=O)(=O)c3ccc4c(c3)c(=O)n(C)c(=O)n4C)CC2)c1	1.0	i	-11.5	-0.2	41.1	5.5
Cc1ccc(C)c(-c2nc3cc(N)ccc3o2)c1	2.0	i	-5.2	-0.1	98.9*	-29.0
SMILES	GRK2 inh	Rce1 inhib	Rtt109 Vps75	Efflux pump inh	ALR inh	HDAC3 inhib
COc1cc(/C=N/N2CCN(Cc3ccc(Cl)cc3)CC2)ccc1OC(C)=O	1.0	i	-0.2	0.2	44.4	0.1
CC(C)n1c(/C=C/[C@H](O)C[C@H](O)CC(=O)O)c(-c2ccc(F)cc2)c2ccccc21	3.0	.	1.1	0.6	99.1*	-3.8
CCC(c1nnnn1Cc1ccccc1)N1CCN(c2ccc(OC)cc2)CC1 (stereo not drawn)	2.0	.	7.6	0.1	96.1*	-1.1
COc1ccc(/C=C(\CC(=O)O)c2nc3ccccc3s2)cc1O	0.0	i	2.8	0.1	91.9*	1.9
Cc1cc(C)c(S(=O)(=O)N2CCCCC2CCNC(=O)C(=O)NC2CC2)c(C)c1 (stereo not drawn)	5.0	i	0.9	0.0	.	.
Cc1nnc(SCC(=O)N(C)CC(=O)Nc2ccccc2Cl)s1	3.0	i	-1.7	-0.1	11.5	3.4
C[n+]1c2n(c3ccccc31)N=C(c1ccc(-c3ccccc3)cc1)CS2	0.0	i	21.9	0.0	99.0*	.
Cc1c(Nc2nc(-c3cccc([N+](=O)[O-])c3)cs2)c(=O)n(-c2ccccc2)n1C	2.0	.	4.6	-0.1	34.5	3.0
Cc1cccc(NC(=O)CCN2C(=O)c3ccccc3C2=O)c1	2.0	i	59.0*	0.0	-4.3	2.4
CCNC(=S)NNc1ccccc1	2.0	i	-1.3	-0.1	63.6	-7.9
O=C(CSc1ccc(Br)cc1)Nc1ccc(N2CCOCC2)cc1	3.0	i	10.2	0.0	-10.6	7.8
NC(=O)COC(=O)c1ccccc1Oc1ccccc1	1.0	.	-3.8	0.0	0.7	1.8
CCC1=C(OC(=O)N(CC)CC)N2C(=O)OC(=NCC3CC3)[C@]2(Cc2ccccc2)[C@H]2C1=CC[C@H]1C(=O)N(c3ccccc3)C(=O)[C@H]12	0.0	i	6.4	3.8*	-4.7	13.5
COc1ccc(/C=C2\SC(=S)N(C(C)C(=O)NC3C=CS(=O)(=O)C3)C2=O)cc1 (stereo not drawn)	2.0	i	33.6	0.1	98.2*	1.1
O=C(NC1CCCCC1)N1CCN(c2ccccc2)CC1	2.0	i	-11.3	-0.1	.	2.0
COc1cc(NS(=O)(=O)c2ccc(NC(=O)NC3CCCCC3)cc2)nc(OC)n1	1.0	i	4.1	0.0	97.8*	-3.7
Cc1ccc(CN2CCN(/N=C/c3ccc(O)c(O)c3)CC2)cc1	6.0	.	0.4	-0.1	78.6*	-2.7
Cc1nn(CC(=O)Nc2nnc(C(C)C)s2)c(=O)c2ccccc12	0.0	.	-2.4	0.0	0.3	-1.6
COc1ccc2cc(C3OCCO3)c(Cl)nc2c1	0.0	i	-3.7	0.0	31.5	-2.9
CCOc1ccc(CC(=O)N2CCN=C2SCc2ccc([N+](=O)[O-])cc2)cc1	0.0	i	-9.7	-0.1	99.4*	4.0
O=C1NC2=C(C(=O)CCC2)C(c2ccccc2)N1 (stereo not drawn)	1.0	i	-5.1	0.3	-3.1	3.4
COc1ccc(-n2cnnc2SCc2cnc(-c3ccccc3)s2)cc1	3.0	i	4.1	0.0	98.5*	1.0
Fc1cccc(Cl)c1-c1nnc2ccc3ccccc3n12	1.0	i	.	0.0	98.3*	1.3
N#Cc1ccc(CN2CCN(C(=O)c3ccc(S(=O)(=O)N4CCCCCC4)cc3)CC2)cc1	2.0	.	-10.2	0.3	-5.1	-1.1
O=C1CCCc2cc(S(=O)(=O)N3CCC(C(=O)NCc4ccccc4)CC3)ccc2N1	2.0	i	9.0	0.0	-0.4	0.0

Assay outcomes (PubChem)
